Several values for one entry are separate records, joined by “and”; a condition that tells them apart may be missing. Equal values may be shown once. In all, about 5,500 compounds went through this assay and about 2,000 (36%) were called active. About 18% were inconclusive and are not listed. Rule as the data show it: active = normalized growth mostly below about 0.91 (no sharp cut-off); inconclusive = no clear call, values can overlap the other calls; inactive = mostly above about 0.92. This is one part of the list. A structure can be active in one record and inactive in another.
Experiment: chemical genetic growth profiling, strain panel (AID 1159580);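 also: tested at 20 µM; growth read once vehicle control cultures reached saturation at 30 °C; 1 = growth at the plate median or of vehicle wells; lower values mean less growth of the strain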
Conditions: S. cerevisiae deletion strains, growth OD

Measured: normalized growth

CN1C2CCC1CC(OC(c1ccccc1)c1ccccc1)C2 (stereo not given)
0.825 (active) and 1.01 (inactive): locus YAL013W, strain DEP1, stronger effect = lower value
inactive: locus YAL021C, strain ccr4, stronger effect = lower value 0.963 | locus YAL026C, strain drs2, stronger effect = lower value 0.975 | locus YAL030W, strain snc1, stronger effect = lower value 0.985 | locus YAL040C, strain CLN3, stronger effect = lower value 0.98 | locus YBL061C, strain skt5, stronger effect = lower value 0.989 | locus YBR009C, strain hhf1, stronger effect = lower value 0.968 | locus YBR021W, strain FUR4, stronger effect = lower value 1.02 | locus YBR023C, strain chs3, stronger effect = lower value 0.994 | locus YBR171W, strain sec66, stronger effect = lower value 0.977 | locus YBR229C, strain ROT2, stronger effect = lower value 0.989 | locus YBR231C, strain swc5, stronger effect = lower value 0.998 | locus YBR279W, strain paf1, stronger effect = lower value 0.967 | locus YCL011C, strain gbp2, stronger effect = lower value 0.982 | locus YCL016C, strain dcc1, stronger effect = lower value 0.969 | locus YCL029C, strain bik1, stronger effect = lower value 0.98 | locus YCL069W, strain vba3, stronger effect = lower value 0.989 | locus YCR088W, strain abp1, stronger effect = lower value 0.998 | locus YDL005C, strain med2, stronger effect = lower value 0.977 | locus YDL035C, strain GPR1, stronger effect = lower value 0.894 | locus YDL040C, strain nat1, stronger effect = lower value 0.992 | locus YDL101C, strain DUN1, stronger effect = lower value 0.914 | locus YDL134C, strain PPH21, stronger effect = lower value 0.924 | locus YDL185W, strain tfp1, stronger effect = lower value 0.969 | locus YDL192W, strain arf1, stronger effect = lower value 0.986 | locus YDR001C, strain nth1, stronger effect = lower value 0.989 | locus YDR069C, strain doa4, stronger effect = lower value 0.981 | locus YDR101C, strain arx1, stronger effect = lower value 1 | locus YDR137W, strain rgp1, stronger effect = lower value 1.01 | locus YDR150W, strain NUM1, stronger effect = lower value 1.01 | locus YDR159W, strain sac3, stronger effect = lower value 0.976 | locus YDR195W, strain ref2 0.975 | locus YDR297W, strain sur2, stronger effect = lower value 0.981 | locus YDR318W, strain mcm21, stronger effect = lower value 0.982 | locus YDR334W, strain swr1, stronger effect = lower value 0.999 | locus YDR335W, strain msn5, stronger effect = lower value 0.986 | locus YDR363W, strain ESC2, stronger effect = lower value 1 | locus YDR388W, stronger effect = lower value 0.972 | locus YDR392W, strain spt3, stronger effect = lower value 0.87 | locus YDR502C, strain sam2, stronger effect = lower value 0.964 | locus YEL003W, strain gim4, stronger effect = lower value 0.983 | locus YEL037C, strain rad23, stronger effect = lower value 0.977 | locus YEL061C, strain CIN8 (second series), stronger effect = lower value 0.988 | locus YEL061C, strain CIN8, stronger effect = lower value 0.983 | locus YER002W, strain NOP16, stronger effect = lower value 0.989 | locus YER015W, strain faa2, stronger effect = lower value 0.99 | locus YER016W, strain bim1, stronger effect = lower value 0.949 | locus YER110C, stronger effect = lower value 0.974 | locus YER111C, strain swi4, stronger effect = lower value 1 | locus YER155C, strain BEM2 (second series), stronger effect = lower value 0.985 | locus YER167W, strain BCK2, stronger effect = lower value 0.939 | locus YFR010W, strain ubp6, stronger effect = lower value 0.973 | locus YGL078C, strain dbp3, stronger effect = lower value 0.98 | locus YGL086W, strain mad1, stronger effect = lower value 0.951 | locus YGL167C, strain pmr1, stronger effect = lower value 0.996 | locus YGL173C, strain kem1, stronger effect = lower value 0.982 | locus YGL227W, strain vid30, stronger effect = lower value 1 | locus YGL240W, strain doc1, stronger effect = lower value 1.02 | locus YGL253W, strain hxk2, stronger effect = lower value 0.999 | locus YGR135W, strain pre9, stronger effect = lower value 0.936 | locus YGR252W, strain gcn5, stronger effect = lower value 0.895 | locus YHR013C, strain ard1, stronger effect = lower value 0.924 | locus YHR027C, strain rpn1, stronger effect = lower value 0.985 | locus YHR079C, strain IRE1 (second series), stronger effect = lower value 0.977 | locus YHR094C, strain hxt1, stronger effect = lower value 0.977 | locus YHR142W, strain chs7, stronger effect = lower value 0.968 | locus YHR200W, strain rpn10, stronger effect = lower value 0.981 | locus YIL066C, strain RNR3, stronger effect = lower value 0.952 | locus YIL073C, strain SPO22, stronger effect = lower value 0.804 | locus YIL125W, strain kgd1, stronger effect = lower value 0.982 | locus YIR030C, strain dcg1, stronger effect = lower value 0.986 | locus YJL092W, strain hpr5, stronger effect = lower value 0.99 | locus YJL095W, strain BCK1 (second series), stronger effect = lower value 0.987 | locus YJL115W, strain asf1, stronger effect = lower value 0.98 | locus YJL129C, strain trk1, stronger effect = lower value 0.975 | locus YJL134W, strain LCB3, stronger effect = lower value 0.997 | locus YJL154C, strain vps35, stronger effect = lower value 0.975 | locus YJL164C, strain tpk1, stronger effect = lower value 0.979 | locus YJL166W, strain qcr8, stronger effect = lower value 1.01 | locus YJL168C, strain set2, stronger effect = lower value 0.985 | locus YJL187C, strain SWE1 (second series), stronger effect = lower value 0.888 | locus YJL187C, strain SWE1, stronger effect = lower value 0.989
active: locus YDL074C, strain BRE1, stronger effect = lower value 0.665 | locus YDR162C, strain NBP2, stronger effect = lower value 0.778 | locus YER155C, strain BEM2, stronger effect = lower value 0.805 | locus YGL248W, strain PDE1, stronger effect = lower value 0.842 | locus YHR030C, strain SLT2, stronger effect = lower value 0.839 | locus YHR129C, strain ARP1, stronger effect = lower value 0.87 | locus YJL095W, strain BCK1, stronger effect = lower value 0.723
0.802 (active) and 1.01 (inactive): locus YGR078C, strain PAC10, stronger effect = lower value

From PubChem BioAssay AID1159580 (chemical genetic matrix, 2015)
